Results as given in PubChem BioAssay (NCI).
Compounds without any hit were thinned out: in the full panel of roughly 79,000, 15% have a hit. Activity calls are given as the source filed them. Rule as the data show it: active = growth inhibition above about 70%; inactive = the rest.

Columns and labels:
[1] = NCI Yeast Anticancer Drug Screen. Data for the rad52 strain (AID 147);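 also: 0% = growth of vehicle-treated control cultures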; conditions: S. cerevisiae rad52 mutant growth inhibition, active compounds read high
Method in brief: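 Compounds are applied to a genetically defined yeast strain lacking normal DNA damage repair, and inhibition of growth is expressed relative to cultures given vehicle only.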

[2] = NCI Yeast Anticancer Drug Screen. Data for the wt1 strain (AID 149);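 also: 0% = growth of vehicle-treated wt1 cultures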; conditions: S. cerevisiae wt1 strain (SPY 50644) growth inhibition, active compounds read high
Method in brief: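 The wt1 strain was treated with compounds, and growth was compared with vehicle-treated cultures to give inhibition.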

[3] = NCI Yeast Anticancer Drug Screen. Data for the rad50EPP+ strain (AID 151);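 also: 0% = growth of vehicle-treated control cultures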; conditions: S. cerevisiae rad50 mutant strain, active compounds read high
Method in brief: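 Compounds were applied to the rad50EPP+ yeast strain, which bears a defined DNA repair alteration, and growth inhibition was determined relative to vehicle-treated cultures.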

[4] = NCI Yeast Anticancer Drug Screen. Data for the mgt1 strain (AID 153); conditions: S. cerevisiae mgt1 mutant growth inhibition, active compounds read high
Method in brief: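 Strain: mgt1 yeast, one of a set carrying defined DNA damage repair or cell cycle control alterations. Compound-treated growth compared with vehicle.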

[5] = NCI Yeast Anticancer Drug Screen. Data for the rad50 strain (AID 155);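 also: 0% = growth of vehicle-only cultures of the same strain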; conditions: S. cerevisiae rad50 strain growth inhibition, active compounds read high
Method in brief: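 Cells are treated with compound, grown, and their growth is then scored against vehicle-only cultures of the same repair-deficient yeast strain.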

[6] = NCI Yeast Anticancer Drug Screen. Data for the mec2-1 strain (AID 157); conditions: S. cerevisiae mec2-1 strain, active compounds read high
Method in brief: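 Strain: mec2-1 (DNA repair/cell cycle alteration). Compound exposure, then growth measured; inhibition expressed relative to vehicle.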

[7] = NCI Yeast Anticancer Drug Screen. Data for the sgs1 mgt1 strain (AID 161);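 also: 0% = growth of cultures given vehicle only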; conditions: S. cerevisiae sgs1 mgt1 strain, active compounds read high
Method in brief: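 Inhibition of yeast growth, normalised to vehicle-treated controls, is reported for a strain bearing genetic alterations in DNA damage repair.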

[8] = NCI Yeast Anticancer Drug Screen. Data for the CLN2oe strain (AID 163);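 also: 0% = growth of vehicle-only control cultures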; conditions: S. cerevisiae CLN2oe strain, active compounds read high
Method in brief: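 Growth of a genetically modified yeast strain is measured after compound exposure and compared with cultures given vehicle alone.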

[9] = NCI Yeast Anticancer Drug Screen. Data for the cln2 rad14 strain (AID 165);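 also: 0% = growth equal to vehicle treated cultures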; conditions: S. cerevisiae cln2 rad14 strain, active compounds read high
Method in brief: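 Compounds are applied to the cln2 rad14 yeast strain, and growth is then compared with that of vehicle-treated cultures to give inhibition.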

[10] = NCI Yeast Anticancer Drug Screen. Data for the bub3 strain (AID 167); conditions: S. cerevisiae bub3 mutant strain, active compounds read high
Method in brief: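 Part of a panel of yeast mutants defective in DNA damage repair or cell cycle regulation. Each strain is grown with compound, and inhibition is calculated relative to solvent-treated cultures.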

[11] = NCI Yeast Anticancer Drug Screen. Data for the wt2 strain (AID 169);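 also: 0% = growth of vehicle-treated yeast cultures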; conditions: S. cerevisiae wt2 strain growth inhibition, active compounds read high
Method in brief: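 This strain belongs to a panel of yeast strains with defined genetic alterations in DNA damage repair or cell cycle control. Compounds are applied, and growth inhibition is measured against vehicle-treated cultures.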

[12] = NCI Yeast Anticancer Drug Screen. Data for the mlh1 strain (AID 171);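 also: 0% = growth of vehicle-treated control cultures of the same strain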; conditions: S. cerevisiae mlh1 strain growth inhibition, active compounds read high
Method in brief: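 Growth of the mutant yeast strain after compound exposure, expressed as inhibition relative to vehicle-only controls.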

[13] = NCI Yeast Anticancer Drug Screen. Data for the sgs1 strain (AID 173);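 also: 0% = growth of vehicle-only control cultures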; conditions: S. cerevisiae sgs1 mutant, active compounds read high
Method in brief: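 Growth of a yeast strain bearing a defined genetic alteration is measured after compound treatment. Inhibition is expressed relative to vehicle-only controls.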

[14] = NCI Yeast Anticancer Drug Screen. Data for the mlh1 rad18 strain (AID 175); conditions: S. cerevisiae mlh1 rad18 strain growth inhibition, active compounds read high
Method in brief: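 Read-out is yeast growth inhibition, calculated against vehicle-only controls. The compound was applied to a strain engineered with DNA damage repair alterations.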

[15] = NCI Yeast Anticancer Drug Screen. Data for the rad18 strain (AID 177); conditions: S. cerevisiae rad18 mutant growth inhibition, active compounds read high
Method in brief: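 Growth of the mutant yeast strain after compound exposure, normalised to vehicle-only cultures.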

[16] = at 5.0 µM (retest, dose inferred, filed as 0.5)
[17] = at 50.0 µM (retest, dose inferred, filed as 5.0)

Measured: growth inhibition

Brc1ccccc1-c1ncc(-c2ccccc2)o1
active: [4]; at 33.0 µM 73% | [4]; at 100.0 µM 78% | [5]; [17] 81% | [5]; at 50.0 µM 72.2% | [5]; at 100.0 µM 70% | [6]; [17] 98% | [6]; at 100.0 µM 76% | [7]; at 50.0 µM 71.4% | [10]; at 33.0 µM 74% | [10]; [17] 82% | [10]; at 50.0 µM 71.2% | [10]; at 100.0 µM 76% | [14]; [17] 82% | [15]; at 33.0 µM 75% | [15]; at 100.0 µM 78%
inactive: [1]; at 1.2 µM -7% | [1]; at 3.7 µM -3% | [1]; at 11.0 µM 19% | [1]; at 33.0 µM 42% | [1]; at 100.0 µM 55% | [2]; at 1.2 µM -12% | [2]; at 3.7 µM -26% | [2]; at 11.0 µM -12% | [2]; at 33.0 µM 21% | [2]; at 100.0 µM 44% | [3]; at 1.2 µM -14% | [3]; at 3.7 µM 10% | [3]; at 11.0 µM -1% | [3]; at 33.0 µM 38% | [3]; at 100.0 µM 62% | [4]; at 1.2 µM 15% | [4]; at 3.7 µM 27% | [4]; at 11.0 µM 33% | [5]; at 1.2 µM -1% | [5]; at 3.7 µM -2% | [5]; [16] 42% | [5]; at 11.0 µM 24% | [5]; at 33.0 µM 66% | [6]; at 1.2 µM 7% | [6]; at 3.7 µM -23% | [6]; [16] 42% | [6]; at 11.0 µM -10% | [6]; at 33.0 µM 40% | [6]; at 50.0 µM 47.1% | [7]; [16] -18% | [7]; [17] 61% | [8]; at 1.2 µM 0% | [8]; at 3.7 µM -8% | [8]; at 11.0 µM 3% | [8]; at 33.0 µM 6% | [8]; at 100.0 µM 5% | [9]; [16] 33% | [9]; [17] 68% | [9]; at 50.0 µM 37.9% | [10]; at 1.2 µM 15% | [10]; at 3.7 µM 6% | [10]; [16] 40% | [10]; at 11.0 µM 52% | [11]; at 1.2 µM -46% | [11]; at 3.7 µM -43% | [11]; at 11.0 µM -35% | [11]; at 33.0 µM 21% | [11]; at 100.0 µM 43% | [12]; at 1.2 µM -4% | [12]; at 3.7 µM -13% | [12]; at 11.0 µM 15% | [12]; at 33.0 µM 47% | [12]; at 100.0 µM 60% | [13]; at 1.2 µM -1% | [13]; at 3.7 µM -17% | [13]; at 11.0 µM 7% | [13]; at 33.0 µM 50% | [13]; at 100.0 µM 60% | [14]; [16] 37% | [14]; at 50.0 µM 56.9% | [15]; at 1.2 µM -7% | [15]; at 3.7 µM 0% | [15]; at 11.0 µM 51%

CCCCCCN(CCCCCC)CC(O)c1ccnc2ccc(OC)cc12 (stereo unspecified)
inactive: [1]; at 1.2 µM 0% | [1]; at 3.7 µM -2% | [1]; at 11.0 µM -5% | [1]; at 33.0 µM -7% | [1]; at 100.0 µM 66% | [2]; at 1.2 µM -1% | [2]; at 3.7 µM -3% | [2]; at 11.0 µM -5% | [2]; at 33.0 µM -7% | [2]; at 100.0 µM 15% | [3]; at 1.2 µM -4% | [3]; at 3.7 µM -2% | [3]; at 11.0 µM -2% | [3]; at 33.0 µM -5% | [3]; at 100.0 µM -8% | [4]; at 1.2 µM 1% | [4]; at 3.7 µM 2% | [4]; at 11.0 µM 0% | [4]; at 33.0 µM -3% | [5]; at 1.2 µM 1% | [5]; at 3.7 µM 1% | [5]; [16] -9% | [5]; at 11.0 µM -1% | [5]; at 33.0 µM -3% | [5]; [17] 27% | [5]; at 50.0 µM -10.1% | [5]; at 100.0 µM 69% | [6]; at 1.2 µM 2% | [6]; at 3.7 µM -1% | [6]; [16] -5% | [6]; at 11.0 µM 1% | [6]; at 33.0 µM 2% | [6]; [17] 18% | [6]; at 50.0 µM 1.15% | [6]; at 100.0 µM 67% | [7]; [16] -9% | [7]; [17] 49% | [8]; at 1.2 µM 6% | [8]; at 3.7 µM 1% | [8]; at 11.0 µM -1% | [8]; at 33.0 µM 1% | [8]; at 100.0 µM 36% | [9]; [16] -12% | [9]; [17] 26% | [9]; at 50.0 µM -8.6% | [10]; at 1.2 µM 5% | [10]; at 3.7 µM 5% | [10]; [16] -1% | [10]; at 11.0 µM 6% | [10]; at 33.0 µM 4% | [10]; [17] 40% | [10]; at 50.0 µM 26.6% | [10]; at 100.0 µM 61% | [11]; at 1.2 µM -1% | [11]; at 3.7 µM -4% | [11]; at 11.0 µM -5% | [11]; at 33.0 µM -5% | [11]; at 100.0 µM 68% | [12]; at 1.2 µM -1% | [12]; at 3.7 µM -3% | [12]; at 11.0 µM -3% | [12]; at 33.0 µM -4% | [13]; at 1.2 µM -3% | [13]; at 3.7 µM -2% | [13]; at 11.0 µM -3% | [13]; at 33.0 µM -3% | [14]; [16] -3% | [14]; [17] 14% | [14]; at 50.0 µM 38.1% | [15]; at 1.2 µM -5% | [15]; at 3.7 µM -7% | [15]; at 11.0 µM -7% | [15]; at 33.0 µM -13% | [15]; at 100.0 µM 35%
active: [4]; at 100.0 µM 74% | [7]; at 50.0 µM 74.5% | [12]; at 100.0 µM 74% | [13]; at 100.0 µM 79%
